Test results reported in PubChem BioAssay AID1851 (National Center for Advancing Translational Sciences (NCATS), 2009).
The campaign covered roughly 16,000 compounds. About 5,100 (32%) were called active. Roughly 25% stayed inconclusive and do not appear here. Calls come from the whole dose curve; as a rule, active = well fitted curve in the direction sought with a large enough effect; inconclusive = small, poorly fitted or top-dose-only effect, or effect the other way; inactive = no such curve, though single readings can be large or run the other way. The list shows a part of the results.

target: Cytochrome P450 3A4 (Homo sapiens) (UniProt P08684); assay: Cytochrome panel assay with activity outcomes; conditions: recombinant CYP, pro-luciferin dealkylation, luminescence, p450-cyp3a4; series mostly up to 57.1 µM; activity, negative = inhibition: at the top concentration
Sequence (P08684 whole entry, looked up): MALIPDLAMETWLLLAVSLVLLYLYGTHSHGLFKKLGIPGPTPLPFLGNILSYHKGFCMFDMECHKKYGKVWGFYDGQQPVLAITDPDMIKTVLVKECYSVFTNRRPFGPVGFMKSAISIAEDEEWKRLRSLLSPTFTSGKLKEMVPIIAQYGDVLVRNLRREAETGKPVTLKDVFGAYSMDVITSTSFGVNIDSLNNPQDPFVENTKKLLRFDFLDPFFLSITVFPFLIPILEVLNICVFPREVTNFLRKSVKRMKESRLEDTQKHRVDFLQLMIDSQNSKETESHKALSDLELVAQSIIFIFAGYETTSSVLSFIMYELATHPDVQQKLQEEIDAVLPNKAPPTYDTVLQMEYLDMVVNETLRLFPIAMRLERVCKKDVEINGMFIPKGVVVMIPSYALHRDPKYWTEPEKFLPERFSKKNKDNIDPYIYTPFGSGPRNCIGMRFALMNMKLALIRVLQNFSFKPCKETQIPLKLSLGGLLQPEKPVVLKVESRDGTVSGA
% is set by controls: 0 for no effect and ±100 for the full control effect.

| Structure (SMILES) | activity, negative = inhibition | AC50 |
| --- | --- | --- |
| Cc1ccc(/C=C/c2ccc(=O)n(Cc3ccc(Cl)cc3Cl)n2)cc1 | – | inactive |
| Cn1nc(-c2ccccc2)c(C(=O)Nc2ccc(Cl)cc2)c1Cl | -29.6% (inactive) | – |
| O=C(N[C@@]1(C(=O)O)C[C@@H]1c1ccccc1)c1ccccc1 | -6.56% [at 11.4 µM] (inactive) | – |
| N/C(=N\c1nc2ccccc2o1)NC(=O)c1ccccc1F | -22.5% (inactive) | – |
| COc1ccc(C(=S)Nc2ccccc2)cc1 | – | 31.6 µM (active) |
| O=C(Oc1c(Br)cc(C(=S)N2CCOCC2)cc1Br)c1ccc(Cl)cc1 | -1.32% [at 2.29 µM] (inactive) | – |
| COC(=O)c1ccc(NC(=S)NC2CCCCC2)cc1 | -15.8% (inactive) | – |
| COc1ccc2[nH]cc(CCNc3ccnc(-c4cccnc4)n3)c2c1 | – | 1.26 µM (active) |
| N#Cc1cccc(-c2nccc(NCc3cccs3)n2)c1 | – | 10 µM (active) |
| CCCC(=O)NCCc1c2n(c3ccc(OC)cc13)Cc1ccccc1-2 | – | 2.51 µM (active) |
| Clc1ccc(CSc2nnc(-c3cccnc3)o2)cc1 | – | 3.16 µM (active) |
| Cc1ccc(C(C(=O)NC2CCCCC2)N2CCN(C(=O)c3ccco3)CC2)cc1 (stereo unspecified) | -19.6% [at 2.29 µM] (inactive) | – |
| O=C(O)/C(=C\c1ccc(O)cc1)c1cccc2ccccc12 | -2.12% [at 11.4 µM] (inactive) | – |
| Cc1noc(C)c1-c1nccc(NC2CC2)n1 | – | 2.51 µM (active) |
| FC(F)(F)c1nc2ccccc2nc1N/N=C/c1ccc(Cl)cc1 | – | 25.1 µM (active) |
| COC(=O)CCC(=O)NNC(=O)c1ccc(Br)cc1 | -9.71% (inactive) | – |
| Cc1ccc(CNCC(O)(c2ccc(F)cc2)c2ccc(F)cc2)cc1 | – | 2.24 µM (active) |
| N[C@@H](Cc1ccccc1)C(=O)O | -6.07% [at 11.4 µM] (inactive) | – |
| COc1ccc(Br)c2c1C[C@H](C(=O)O)CC2 | -12.7% [at 11.4 µM] (inactive) | – |

| Structure (SMILES) | activity, negative = inhibition | AC50 |
| --- | --- | --- |
| NS(=O)(=O)c1cc2c(cc1Cl)N[C@H](Cc1ccccc1)NS2(=O)=O | -18.4% [at 11.4 µM] (inactive) | – |
| N#Cc1cccc(NC(=O)N2CC[C@@]3(CCCN(S(=O)(=O)c4ccccc4)C3)C2)c1 | – | 3.16 µM (active) |
| CO[C@@H](C(C)C)[C@@H](C)[C@@H]1OC(=O)C[C@@H]1O | -9.77% [at 11.4 µM] (inactive) | – |
| COCC(=O)Nc1ccc(-c2cn3cccnc3n2)cc1 | -9.62% (inactive) | – |
| CCCCCc1nc2c(=O)[nH]c3ccccc3c2o1 | -8.01% (inactive) | – |
| N=c1c(C(=O)NC2CCCC2)cc2c(=O)n3ccccc3nc2n1C1CCCC1 | 6.82% (inactive) | – |
| O=S(=O)(c1ccccc1)N1N=C(c2cccs2)CC1c1ccc(Br)cc1 (stereo unspecified) | – | 2 µM (active) |
| O=C1CC(N(O)C2CC(=O)N(Cc3ccccc3)C2=O)C(=O)N1Cc1ccccc1 (stereo unspecified) | – | 10 µM (active) |
| O=C(CSc1ccccc1)Nc1ccc(N2CCN(c3ccccc3)CC2)c(F)c1 | -8.27% [at 11.4 µM] (inactive) | – |
| Cc1cc(C)cc(-n2nnnc2SCC(=O)Nc2nc(-c3ccc(Cl)cc3)cs2)c1 | – | 3.98 µM (active) |
| COC(=O)c1c(NC(=O)Cn2cc([N+](=O)[O-])cn2)sc2c1CCC2 | – | 14.1 µM (active) |
| CN(C)Cc1ccccc1-c1cc(NC2CC2)ncn1 | – | 25.1 µM (active) |
| C[N+](C)(C)CCCCCCCCCC[N+](C)(C)C | 11.2% [at 25.6 µM] (inactive) | – |
| CC1CC(C)CN(C(=O)CSc2nnc(CSc3ncccn3)n2C)C1 (stereo unspecified) | 3.75% [at 2.29 µM] (inactive) | – |
| COc1cccc(-c2cncnc2NCc2ccccc2)c1 | – | 0.316 µM (active) |
| CCN(CC)c1ccc(/C=C/c2nc3ccccc3s2)cc1 | – | 11.2 µM (active) |
| Nc1ccc(N2CCN(C(=O)c3ccco3)CC2)cc1 | -20.2% (inactive) | – |
| CN(C)CCOC(=O)c1ccc(N)cc1 | -4.56% [at 11.4 µM] (inactive) | – |
| N#C/C(=C\c1ccc(O)c(O)c1)C(=O)c1ccc(O)c(O)c1 | – | 15.8 µM (active) |

| Structure (SMILES) | activity, negative = inhibition | AC50 |
| --- | --- | --- |
| CCOC(=O)N1N=C(c2ccccc2)CC1(O)C(F)(F)F (stereo unspecified) | 2.59% [at 11.4 µM] (inactive) | – |
| Cc1nn(C)c(Cl)c1NC(=O)OCc1ccc(Cl)cc1Cl | – | 14.1 µM (active) |
| O=C1C2C3c4ccccc4C(c4ccccc43)C2C(=O)N1c1nc(-c2ccccc2)cs1 (stereo unspecified) | 0.59% [at 2.29 µM] (inactive) | – |
| O=S(=O)(c1ccccc1)N1CCC2(CCN(Cc3nccs3)CC2)CC1 | -9.07% (inactive) | – |
| COc1ccccc1NC(=S)NCCc1ccccc1 | – | 11.2 µM (active) |
| CC(=O)N[C@H](Cc1ccc(O)cc1)C(=O)O | -12.2% [at 11.4 µM] (inactive) | – |
| CCCSc1nnc(CSc2nc3nc(C)cc(C)n3n2)o1 | 5.19% [at 11.4 µM] (inactive) | – |
| CCOC(=O)CCN1C(=O)[C@H]2[C@H]3[C@H](O)[C@H](O)C/C(=N/OC[C@@H](O)COCc4ccco4)[C@H]3CC[C@@H]2C1=O | -22.6% [at 11.4 µM] (inactive) | – |
| c1ccc(Nc2ncnc3ccc(-c4cccnc4)cc23)cc1 | – | 2.51 µM (active) |
| O[C@H](COc1ccccc1)CN1CCCCC1 | -3.03% [at 11.4 µM] (inactive) | – |
| C[N+]1(C)CCO[C@](O)(c2ccccc2)C1 | -8.04% [at 11.4 µM] (inactive) | – |
| CC(=O)SCC[N+](C)(C)C | -4.83% (inactive) | – |
| O=S(=O)(c1ccccc1)N1CCC[C@@]2(CCN(c3cccc(-c4ccccc4)c3)C2)C1 | – | 12.6 µM (active) |
| C/C(=N\[N+](C)(C)C)c1ccc(C)c(C)c1 | -5.81% [at 11.4 µM] (inactive) | – |
| O=C(C(Cc1ccccc1)N1C(=O)C2C3CCC(C3)C2C1=O)N1CCCCC1 (stereo unspecified) | – | 12.6 µM (active) |
| O=[N+]([O-])c1cc(C(F)(F)F)ccc1NCCCCNS(=O)(=O)c1ccc2ccccc2c1 | – | 14.1 µM (active) |
| COc1cc(/C=N/O)cc(Br)c1OCc1cccc(Cl)c1 | – | 14.1 µM (active) |
| CCn1cc(-c2nnnn2-c2ccc(Cl)cc2)c(=O)c2ccccc21 | – | 12.6 µM (active) |
